Test results published in PubChem BioAssay AID1159580 (chemical genetic matrix, 2015).
In all, about 5,500 compounds went through this assay and about 2,000 (36%) were called active. Not shown: some 18% with an inconclusive outcome. Cut-off read from the data, not from the text of the source: active = normalized growth mostly below about 0.91 (no sharp cut-off); inconclusive = no clear call, values can overlap the other calls; inactive = mostly above about 0.92. The list shows a part of the results.

Assay: chemical genetic growth profiling, strain panel (AID 1159580);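 note: tested at 20 µM; growth read once vehicle control cultures reached saturation at 30 °C; 1 = growth at the plate median or of vehicle wells; lower values mean less growth of the strain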
Details: S. cerevisiae deletion strains, growth OD
[1] = locus YAR019C, strain CDC15, active compounds read low
[2] = locus YBL105C, strain PKC1, active compounds read low
[3] = locus YBR135W, strain CKS1, active compounds read low
[4] = locus YBR136W, strain MEC1, active compounds read low
[5] = locus YBR160W, strain CDC28, active compounds read low
[6] = locus YDL017W, strain CDC7, active compounds read low
[7] = locus YDL028C, strain MPS1, active compounds read low
[8] = locus YDL101C, strain DUN1, active compounds read low
[9] = locus YDL108W, strain KIN28, active compounds read low
[10] = locus YDL132W, strain cdc53, active compounds read low
[11] = locus YDL214C, strain PRR2, active compounds read low
[12] = locus YDR052C, strain DBF4, active compounds read low
[13] = locus YDR054C, strain cdc34, active compounds read low
[14] = locus YDR226W, strain ADK1, active compounds read low
[15] = locus YDR477W, strain SNF1, active compounds read low
[16] = locus YER123W, strain YCK3, active compounds read low
[17] = locus YER133W, strain GLC7, active compounds read low
[18] = locus YFL009W, strain cdc4, active compounds read low
[19] = locus YFL029C, strain CAK1, active compounds read low
[20] = locus YFR003C, strain YPI1, active compounds read low
[21] = locus YFR019W, strain FAB1, active compounds read low
[22] = locus YFR028C, strain CDC14, active compounds read low
[23] = locus YGR040W, strain KSS1, active compounds read low
[24] = locus YGR052W, strain FMP48, active compounds read low
[25] = locus YGR092W, strain DBF2, active compounds read low
[26] = locus YHR030C, strain SLT2, active compounds read low
[27] = locus YHR079C, strain IRE1, active compounds read low
[28] = locus YHR082C, strain KSP1, active compounds read low
[29] = locus YHR205W, strain SCH9, active compounds read low
[30] = locus YIL147C, strain SLN1, active compounds read low
[31] = locus YJL095W, strain BCK1, active compounds read low
[32] = locus YJL128C, strain PBS2, active compounds read low
[33] = locus YJL157C, strain FAR1, active compounds read low
[34] = locus YJR016C, strain ILV3, active compounds read low
[35] = locus YJR066W, strain TOR1 (second series), active compounds read low
[36] = locus YJR066W, strain TOR1, active compounds read low
[37] = locus YKL048C, strain ELM1, active compounds read low
[38] = locus YKL067W, strain YNK1, active compounds read low
[39] = locus YKL101W, strain HSL1, active compounds read low
[40] = locus YKL193C, strain SDS22, active compounds read low
[41] = locus YKL203C, strain TOR2, active compounds read low
[42] = locus YLR113W, strain HOG1, active compounds read low
[43] = locus YLR133W, strain CKI1, active compounds read low
[44] = locus YLR403W, strain SFP1, active compounds read low
[45] = locus YML070W, strain DAK1, active compounds read low
[46] = locus YMR001C, strain CDC5, active compounds read low
[47] = locus YMR205C, strain PFK2 (second series), active compounds read low
[48] = locus YMR277W, strain FCP1, active compounds read low
[49] = locus YNL006W, strain LST8, active compounds read low
[50] = locus YNL020C, strain ARK1, active compounds read low
[51] = locus YNL161W, strain CBK1, active compounds read low
[52] = locus YNL183C, strain NPR1, active compounds read low
[53] = locus YNL207W, strain RIO2, active compounds read low
[54] = locus YNL222W, strain SSU72, active compounds read low
[55] = locus YNL307C, strain MCK1 (second series), active compounds read low
[56] = locus YOL078W, strain AVO1, active compounds read low
[57] = locus YOL136C, strain PFK27, active compounds read low
[58] = locus YOR061W, strain CKA2, active compounds read low
[59] = locus YOR119C, strain RIO1, active compounds read low
[60] = locus YOR231W, strain MKK1, active compounds read low
[61] = locus YOR329C, strain SCD5, active compounds read low
[62] = locus YPL031C, strain PHO85, active compounds read low
[63] = locus YPL153C, strain RAD53, active compounds read low
[64] = locus YPL204W, strain HRR25, active compounds read low
[65] = locus YPL209C, strain IPL1, active compounds read low
[66] = locus YPL256C, strain CLN2, active compounds read low
[67] = locus YPR025C, strain CCL1, active compounds read low
[68] = locus YPR106W, strain ISR1, active compounds read low
[69] = locus YPR111W, strain DBF20, active compounds read low
[70] = strain NNK1, active compounds read low
[71] = strain TSCII, active compounds read low

Measured: normalized growth

Cc1cc(NNC(=O)c2ccccc2Cl)nc2c1c(C)nn2C
inactive: [1] 0.994 | [2] 0.989 | [3] 0.979 | [4] 0.979 | [5] 0.983 | [6] 0.987 | [7] 0.978 | [8] 0.994 | [9] 0.978 | [10] 0.978 | [11] 0.951 | [12] 0.99 | [13] 0.993 | [14] 0.976 | [15] 0.978 | [16] 0.938 | [17] 0.96 | [18] 0.98 | [19] 0.993 | [20] 0.987 | [21] 0.95 | [22] 0.973 | [23] 0.958 | [24] 1.01 | [25] 0.974 | [26] 1.07 | [27] 1.08 | [28] 1.05 | [29] 0.953 | [30] 0.984 | [31] 0.968 | [32] 0.966 | [33] 0.972 | [34] 0.988 | [35] 0.926 | [36] 1.08 | [37] 0.964 | [38] 0.958 | [39] 0.941 | [40] 0.985 | [41] 1.06 | [42] 0.93 | [43] 0.951 | [44] 0.968 | [45] 0.956 | [46] 0.992 | [47] 0.97 | [48] 0.986 | [49] 0.982 | [50] 0.973 | [51] 0.98 | [52] 1.03 | [53] 0.985 | [54] 0.989 | [55] 0.973 | [56] 0.978 | [57] 0.905 | [58] 0.94 | [59] 1.04 | [60] 0.978 | [61] 0.989 | [62] 0.97 | [63] 0.987 | [64] 0.945 | [65] 0.993 | [66] 1.05 | [67] 0.993 | [68] 0.999 | [69] 0.993 | [70] 0.998 | [71] 0.98

Cc1cc(Cl)ccc1NNC(=O)c1ccno1
inactive: [1] 0.974 | [2] 0.958 | [3] 0.981 | [4] 0.968 | [5] 0.966 | [6] 0.97 | [7] 0.979 | [8] 0.967 | [9] 0.97 | [10] 0.987 | [11] 0.933 | [12] 0.968 | [13] 0.961 | [14] 0.976 | [15] 0.944 | [16] 0.884 | [17] 0.938 | [18] 0.974 | [19] 0.96 | [20] 0.967 | [21] 0.925 | [22] 0.979 | [23] 0.917 | [24] 0.996 | [25] 0.912 | [26] 0.954 | [27] 1 | [28] 1 | [29] 0.902 | [30] 0.971 | [31] 0.931 | [32] 0.927 | [33] 0.919 | [34] 0.987 | [35] 0.87 | [36] 1.01 | [37] 0.912 | [38] 0.939 | [39] 0.903 | [40] 0.971 | [41] 0.978 | [42] 0.871 | [43] 0.908 | [44] 0.903 | [45] 0.903 | [46] 0.962 | [47] 0.938 | [48] 0.978 | [49] 0.975 | [50] 0.912 | [51] 0.972 | [52] 0.953 | [53] 0.966 | [54] 0.978 | [55] 0.907 | [56] 0.977 | [57] 0.889 | [58] 0.946 | [59] 0.977 | [60] 0.899 | [61] 0.963 | [62] 0.942 | [63] 0.916 | [64] 0.904 | [65] 0.958 | [66] 0.958 | [67] 0.975 | [68] 0.945 | [69] 0.957 | [70] 0.955 | [71] 0.972
